Hit rate of the full screen: of about 310,000 compounds, about 14,000 (4.5%) showed an effect of 50% or more. The effect is printed as a negative number. Only a selection was taken, and strong results are over-represented in it overall.
Each compound was assayed against human ether-à-go-go-related gene (hERG) potassium channel (human, UniProt Q12809) (assay: primary screen, population patch clamp on CHO cells stably expressing hERG; higher = less effect of the substance).
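Note: peak tail current of the secondary pulse compared with the same well before compound.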

Chain of human ether-à-go-go-related gene (hERG) potassium channel (Q12809 whole entry, looked up): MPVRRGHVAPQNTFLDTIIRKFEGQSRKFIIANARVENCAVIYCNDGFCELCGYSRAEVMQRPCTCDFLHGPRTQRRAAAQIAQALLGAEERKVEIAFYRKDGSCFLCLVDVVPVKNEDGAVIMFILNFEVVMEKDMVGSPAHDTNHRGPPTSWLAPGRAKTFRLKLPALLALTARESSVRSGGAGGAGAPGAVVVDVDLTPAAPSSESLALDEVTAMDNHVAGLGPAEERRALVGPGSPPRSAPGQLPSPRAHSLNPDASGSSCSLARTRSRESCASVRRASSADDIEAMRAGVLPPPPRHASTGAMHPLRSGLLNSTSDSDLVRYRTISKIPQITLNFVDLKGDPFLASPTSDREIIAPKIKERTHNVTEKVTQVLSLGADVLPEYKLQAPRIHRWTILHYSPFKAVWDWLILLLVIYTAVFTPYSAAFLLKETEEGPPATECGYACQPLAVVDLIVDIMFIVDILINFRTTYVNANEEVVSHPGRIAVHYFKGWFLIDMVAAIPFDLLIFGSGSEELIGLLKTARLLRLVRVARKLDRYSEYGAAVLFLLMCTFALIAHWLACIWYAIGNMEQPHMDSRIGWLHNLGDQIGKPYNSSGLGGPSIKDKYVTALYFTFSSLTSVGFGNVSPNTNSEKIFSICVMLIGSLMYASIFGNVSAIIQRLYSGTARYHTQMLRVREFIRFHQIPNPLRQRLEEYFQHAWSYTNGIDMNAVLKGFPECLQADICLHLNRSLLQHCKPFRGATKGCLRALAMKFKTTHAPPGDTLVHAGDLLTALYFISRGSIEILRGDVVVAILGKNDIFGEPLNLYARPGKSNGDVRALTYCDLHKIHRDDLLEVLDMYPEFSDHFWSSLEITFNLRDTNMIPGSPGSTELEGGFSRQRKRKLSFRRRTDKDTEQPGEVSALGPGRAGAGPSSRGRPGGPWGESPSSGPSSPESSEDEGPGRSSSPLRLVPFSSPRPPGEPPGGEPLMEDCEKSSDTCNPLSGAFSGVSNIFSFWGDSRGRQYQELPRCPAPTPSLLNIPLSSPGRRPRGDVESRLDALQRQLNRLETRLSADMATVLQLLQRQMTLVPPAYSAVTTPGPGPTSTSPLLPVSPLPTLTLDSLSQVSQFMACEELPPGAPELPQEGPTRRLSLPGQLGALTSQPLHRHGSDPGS

| Compound | hERG current change (%, negative = inhibition) at 10uM |
| --- | --- |
| CCOc1ccccc1NC(=O)CSc1nnc(-c2ccco2)n1Cc1ccco1 | -63.4% |
| O=C(N/N=C\c1c(O)ccc2ccccc12)c1ccc(Cn2cccn2)o1 | 9.2% |
| CCN(CC)c1ccc(NC(=O)COc2ccc(N(C)S(=O)(=O)c3cccs3)cc2)cc1 | 8.15% |
| COCCCNc1nc(-c2ccncc2)nc2ccccc12 | -15.5% |
| Cc1cccc(OCC(=O)N2CCN(C(=O)CCC3CCCC3)CC2)c1 | -37.3% |
| CCn1nc(NC(=O)c2ccco2)c2cc3ccccc3nc21 | -0.887% |
| COc1ccc(Cl)cc1C(=O)N1CCN=C1SC | 21.3% |
| Cc1cc(C)n(-c2nc3c(c(=O)[nH]c(=O)n3C)n2C)n1 | 10.1% |
| CCCCNC(=O)N1CCN(c2ncccn2)CC1 | 3.43% |
| CCOCCCNC(=O)c1ccc2c(c1)N(CC)C(=O)c1ccccc1S2=O (stereo not shown) | 16.2% |
| O=S(=O)(N/N=C/c1ccc(F)cc1)c1ccccc1 | 6.88% |
| Cc1ccc(-c2nnc(N3CCN(C(=O)Cn4c(=O)n(C)c5ccccc54)CC3)c3ccccc23)cc1 | -28.7% |
| COc1ccc(CNCc2c(C(=O)N(C)C)nc3ccc(Cl)cn23)c(OC)c1 | -11.1% |
| Cc1nn(Cc2ccc(Cl)cc2)c2sc(C(=O)OCC(N)=O)cc12 | -52.1% |
| Cc1cc(Cl)ccc1Oc1ncnc2oc(-c3ccccc3)cc12 | -0.172% |
| O=C1C=C(c2ccccc2)CC(/C=C/c2ccccc2)C1 (stereo not shown) | -2.91% |
| COc1ccc(/C(N)=N/OC(=O)CCCc2ccccc2)cc1 | -11.3% |
| CCOC(=O)C1(CCc2ccccc2)CCN(C(=O)c2occc2C)CC1 | -63.3% |
| COc1ccccc1-c1c(C)nn2c(-c3ccccc3)cc(C)nc12 | 3.05% |
| O=C(Nc1ccccc1F)c1ccc2c(c1)CCN2S(=O)(=O)c1ccccc1 | 19.5% |
| CCOC(=O)c1ccccc1NC(=O)c1cccc2c1C(=O)N(C1CCN(C(=O)OCC)CC1)C2 | -30.4% |

| Compound | hERG current change (%, negative = inhibition) at 10uM |
| --- | --- |
| O=C(NCc1ccccc1F)C1CCN(S(=O)(=O)c2ccccc2)CC1 | -12.1% |
| O=C(NC1CCN(C(=O)c2cccc([N+](=O)[O-])c2)CC1)c1ccccc1 | -32.8% |
| Cc1onc(-c2ccccc2)c1-c1csc(N/N=C/c2ccccc2)n1 | 8.79% |
| CN(Cc1ccccc1)Cc1nc2c(c(=O)n(C)c(=O)n2C)n1Cc1ccc(F)cc1 | -55.6% |
| CC(=O)Cc1nsc(NC(=O)c2csc3c2CCCC3)n1 | -8.24% |
| Cc1ccccc1NC(=O)CCN1CCN(C)CC1 | 19.4% |
| COc1ccc(CCNC(=O)c2ccc(Cl)c(S(=O)(=O)N3CCCC3)c2)cc1 | -56.6% |
| Cc1cccc(C2c3[nH]c4ccccc4c3CCN2C(=O)c2ocnc2C)n1 (stereo not shown) | -10.5% |
| C/C(=N\NC(=O)c1ccc(F)cc1)c1ccc(N2CCOCC2)cc1 | -16.7% |
| CCC(C)C(NC=C1C(=O)OC(C)(C)OC1=O)C(=O)O (stereo not shown) | -4.97% |
| CCOc1ccc(NC(=O)CSc2nnc(Cn3c(=O)sc4ccccc43)n2C)cc1 | -4.3% |
| COc1ccc(CNC(=O)C2CCC(CNS(=O)(=O)c3cccs3)CC2)cc1 (stereo not shown) | -18.9% |
| Cc1ccc(S(=O)(=O)N(C)C)cc1NC(=O)COC(=O)Cc1cccs1 | -74.5% |
| CCOc1ccc(/C=N/NC(=O)NC23CC4CC(CC(C4)C2)C3)cc1O | -10.9% |
| CC(C)[C@H](NC(=O)c1ccccc1)C(=O)Nc1cccc(S(=O)(=O)N2CCOCC2)c1 | -2.22% |
| Cc1ccc(OCCn2cnc3c2c(=O)n(C)c(=O)n3C)cc1 | 20% |
| Cc1cccc(CN(C)CCc2ccccn2)c1 | -15.3% |
| Cc1ccc(-n2c(C)nnc2SCC(=O)N(C)C2CCS(=O)(=O)C2)cc1 (stereo not shown) | 12.9% |
| O=[N+]([O-])c1ccc(N2CCN(c3ccccc3O)CC2)cc1 | -0.173% |
| COc1cc(C(=O)N2CCN(C(=O)C3CC3)CC2)cc(OC)c1OC | 3.78% |
| CC(=O)c1cc(CN2CCN(CCc3ccccc3)C(CCO)C2)cs1 (stereo not shown) | -54.4% |

| Compound | hERG current change (%, negative = inhibition) at 10uM |
| --- | --- |
| COc1cc2[nH]c(=S)n(Cc3ccccc3)c(=O)c2cc1OC | 11.4% |
| Cc1cc(C(=O)C(C)Sc2cccc[n+]2[O-])c(C)n1-c1ccc(Cl)cc1 (stereo not shown) | -12.8% |
| COc1ccc(S(=O)(=O)NCc2ccco2)cc1-c1nnc2c3ccccc3c(C)nn12 | -50.3% |
| CN(/N=C/c1cccc(Br)c1)C1=NS(=O)(=O)c2ccccc21 | -11.8% |
| COc1cc(/C=N/NC(=O)NC23CC4CC(CC(C4)C2)C3)ccc1O | -34.3% |
| COC(=O)[C@H](CCSC)NC(=O)Nc1ccc(C)c(C)c1 | -83.6% |
| Cc1cnc(NC(=O)CSC(=S)N2CCOCC2)s1 | 15.4% |
| COc1ccc(C(C)NC(=S)NCc2ccc(F)cc2)cc1OC (stereo not shown) | -5.63% |
| O=C(c1cccs1)N1CCN(c2nc3c(F)cc(F)cc3s2)CC1 | -50.1% |
| Cn1cnc2cc(NCc3ccccc3Cl)ccc21 | -35% |
| OCCC1CN(Cc2cn[nH]c2C2CCCCC2)CCN1Cc1ccccc1 (stereo not shown) | 0.824% |
| CCN1CCN(Cc2cc(=O)oc3cc(C)cc(C)c23)CC1 | -68.1% |
| COc1cc(OC)c(OC)cc1CNC(=O)c1cc(=O)c2ccccc2o1 | 8.48% |
| O=C(NO)c1ccccc1C(F)(F)F | 15.4% |
| Cc1ccc2c(c1)C(c1ccc(F)cc1)N(C(=O)c1ccccc1Br)CC(=O)N2 (stereo not shown) | -16.1% |
| Cl.O=C(Cc1ccccc1)OCCN1CCOCC1 | 20.4% |
| CCOC(=O)C1(Cc2ccc(Cl)cc2)CCN(CCCn2cccn2)CC1 | -74.8% |
| Cl.OCCNCc1cccc(OCc2ccccc2Cl)c1 | -17.6% |
| CCCCOC(=O)c1ccc(NC(=O)CSC2=Nc3ccccc3C3CC=NN23)cc1 (stereo not shown) | 15.4% |

Source: PMC4336329 (PLoS ONE, 2015)
